Measurements from PubChem BioAssay (Tox21).
“And” between values parts separate entries of the source, which are not always exact repeats. Equal entries are not always repeated. Results filed as inconclusive are left out. Where a call stands in place of a potency, no number is given. More than one record can exist for a structure, and the calls need not agree. The source made the active and inactive calls. Unless noted, calls follow the shape of the dose curve; as a rule, active = well fitted curve in the direction sought with a large enough effect in the repeat runs; inconclusive = weak or mixed curves; inactive = no such curve, though single readings can be large; an effect the other way counts as inactive or inconclusive.

Assays:
[1] = qHTS assay to test for compound auto fluorescence at 535 nm (green) in HEK293 cells (AID 720680)
[2] = qHTS assay to test for compound auto fluorescence at 460 nm (blue) in HEK293 cell free culture (AID 720681); also: potency is read from the fitted curve at half-maximal effect
Procedure, shortened: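 Blue fluorescence (Ex 405/Em 460 nm, triamterene-equivalent) was read immediately after pin transfer of compound or DMSO into medium (DMEM, 10% FBS) without cells.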

[3] = qHTS assay to test for compound auto fluorescence at 535 nm (green) in HEK293 cell free culture (AID 720682)
Procedure, shortened: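 Green-channel intensity (Ex/Em 485/535 nm) was recorded from compound-treated wells containing only DMEM with 10% FBS. Fluorescein provided the equivalency standard.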

[4] = qHTS assay to test for compound auto fluorescence at 590 nm (red) in HEK293 cell free culture (AID 720683)
Procedure, shortened: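 Red-channel autofluorescence of compounds in culture medium (DMEM, 10% FBS), no cells, measured at 540/590 nm. Rose Bengal sodium is the reference fluorophore for equivalence.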

[5] = qHTS assay to test for compound auto fluorescence at 590 nm (red) in HepG2 cell free culture (AID 720684)
Procedure, shortened: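 Cell-free; medium MEM + 10% FBS; compound or DMSO added by pintool; read Ex 540/Em 590 nm; Rose Bengal sodium as red reference fluorophore.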

[6] = qHTS assay to test for compound auto fluorescence at 460 nm (blue) in HepG2 cell free culture (AID 720685); also: potency is read from the fitted curve at half-maximal effect
Procedure, shortened: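 Cell-free plates of MEM plus 10% FBS received 23 nL compound or DMSO vehicle; blue-channel (405/460 nm) intensity scored against triamterene as reference fluorophore.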

[7] = qHTS assay to test for compound auto fluorescence at 535 nm (green) in HepG2 cell free culture (AID 720686)
[8] = biological target: Glucocorticoid receptor (Homo sapiens) (UniProt P04150); assay: qHTS assay to identify small molecule agonists of the glucocorticoid receptor (GR) signaling pathway (AID 720691; active = well fitted activation curve with a large enough effect in the signal ratio in the repeat runs, not every such curve was filed as active; the % refers to the signal ratio); conditions: GR-bla HeLa, beta-lactamase reporter ratio, 18 h; activation: at 62.4 µM (top of the series)
Procedure, shortened: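 Agonist-mode qHTS in HeLa cells stably expressing a glucocorticoid-response-element beta-lactamase reporter. Fluorescence intensity read with FRET substrate (2 h, room temperature) after 18 h compound treatment at 37 C.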

[9] = qHTS assay for identifying genotoxic compounds that show differential cytotoxicity against isogenic chicken DT40 cell lines with known DNA damage response pathways - wild type cell line (AID 743012); also: nearly all actives have a fitted effect of over 60% in size; also: potency is read from the fitted curve at half-maximal effect
Procedure, shortened: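 Viability by ATP luminescence (CellTiter-Glo, 30 min RT) after 40 h compound treatment at 37 C/5% CO2, using 300 parental DNA repair-proficient DT40 cells per well.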

[10] = qHTS assay for identifying genotoxic compounds that show differential cytotoxicity against isogenic chicken DT40 cell lines with known DNA damage response pathways - Rev3 mutant cell line (AID 743014); also: nearly all actives have a fitted effect of over 55% in size; also: potency is read from the fitted curve at half-maximal effect
[11] = qHTS assay for identifying genotoxic compounds that show differential cytotoxicity against isogenic chicken DT40 cell lines with known DNA damage response pathways - Rad54/Ku70 mutant cell line (AID 743015); also: nearly all actives have a fitted effect of over 60% in size; also: potency is read from the fitted curve at half-maximal effect
[12] = qHTS assay to identify small molecule antagonists of the androgen receptor (AR) signaling pathway using the MDA cell line - cell viability counter screen (AID 743041; also: nearly all actives have a fitted effect of over 45% in size; also: potency is read from the fitted curve at half-maximal effect)
Procedure, shortened: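 Viability read by CellTiter-Fluor fluorescence in the same wells as the antagonist screen, added after 15.5 h of a 16 h, 37C exposure. Human breast carcinoma MDA-kb2 AR-luc cells, compounds co-dosed with agonist R1881.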

[13] = biological target: Glucocorticoid receptor (Homo sapiens) (UniProt P04150); assay: qHTS assay to identify small molecule antagonists of the glucocorticoid receptor (GR) signaling pathway (AID 720692; active = well fitted inhibition curve with a large enough effect in the signal ratio in the repeat runs, not every such curve was filed as active; the % refers to the signal ratio; also: potency is read from the fitted curve at half-maximal effect)
Procedure, shortened: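 Inhibition of dexamethasone-driven (5 nM final) beta-lactamase expression was measured in GRE-reporter HeLa cells over 18 h at 37C. Fluorescence was read after 2 h with the B/G FRET substrate at room temperature.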

[14] = qHTS assay to identify small molecule antagonists of the glucocorticoid receptor (GR) signaling pathway - cell viability counter screen (AID 720693); also: nearly all actives have a fitted effect of over 55% in size; also: potency is read from the fitted curve at half-maximal effect
[15] = qHTS assay to identify small molecule antagonists of the androgen receptor (AR) signaling pathway - cell viability counter screen (AID 743033; also: nearly all actives have a fitted effect of over 45% in size; also: potency is read from the fitted curve at half-maximal effect)
[16] = qHTS assay to test for compound auto fluorescence at 460 nm (blue) in HepG2 cells (AID 720687); also: potency is read from the fitted curve at half-maximal effect
Procedure, shortened: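 Blue-channel autofluorescence (Ex/Em 405/460 nm, triamterene-equivalent) was measured after 1 hr compound exposure at 37 C, 5% CO2. Cells were HepG2, plated overnight at 37 C in MEM plus 10% FBS.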

[17] = biological target: Androgen receptor (Homo sapiens) (UniProt P10275); assay: qHTS assay to identify small molecule agonists of the androgen receptor (AR) signaling pathway using the MDA cell line (AID 743040; also: nearly all actives have a fitted effect of over 20% in size)
Procedure, shortened: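 Luciferase agonist assay: 16 h compound exposure at 37C without CO2 in MDA-kb2 AR-luc cells, whose MMTV promoter responds to both AR and GR. Luminescence measured after 30 min room-temperature incubation with ONE-Glo.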

[18] = biological target: Androgen receptor (Homo sapiens) (UniProt P10275); assay: qHTS assay to identify small molecule antagonists of the androgen receptor (AR) signaling pathway using the MDA cell line (AID 743042; also: nearly all actives have a fitted effect of over 55% in size)
Procedure, shortened: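 Antagonist mode: compounds plus R1881 agonist added to MDA-kb2 AR-luc cells, incubated 16 h at 37C. Luciferase reporter luminescence quantified, with multiplexed CellTiter-Fluor readout for cell viability.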

[19] = biological target: Androgen receptor (Homo sapiens) (UniProt P10275); assay: qHTS assay to identify small molecule antagonists of the androgen receptor (AR) signaling pathway (AID 743035; active = well fitted inhibition curve with a large enough effect in the signal ratio in the repeat runs, not every such curve was filed as active; the % refers to the signal ratio; also: potency is read from the fitted curve at half-maximal effect)
Procedure, shortened: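 Antagonist mode: AR-bla HEK293 cells co-treated with test compounds and agonist R1881 for 16 h at 37C, 5% CO2. Beta-lactamase activity read as FRET fluorescence after 2 h room-temperature substrate loading.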

[20] = biological target: Androgen receptor (Homo sapiens) (UniProt P10275); assay: qHTS assay to identify small molecule agonists of the androgen receptor (AR) signaling pathway (AID 743036; active = well fitted activation curve with a large enough effect in the signal ratio in the repeat runs, with a control signal flat, not every such curve was filed as active; the % refers to the signal ratio; also: potency is read from the fitted curve at half-maximal effect)
Procedure, shortened: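 Cell-based FRET reporter assay: HEK293 line with a UAS-beta-lactamase construct, compounds added in DMSO, 16 h exposure at 37C, then 2 h substrate step at room temperature and fluorescence intensity read.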
Tags tell the direction and shape of the fitted curve or compound fluorescence and quenching.

Chain of Androgen receptor (Homo sapiens) (P10275 whole entry, looked up): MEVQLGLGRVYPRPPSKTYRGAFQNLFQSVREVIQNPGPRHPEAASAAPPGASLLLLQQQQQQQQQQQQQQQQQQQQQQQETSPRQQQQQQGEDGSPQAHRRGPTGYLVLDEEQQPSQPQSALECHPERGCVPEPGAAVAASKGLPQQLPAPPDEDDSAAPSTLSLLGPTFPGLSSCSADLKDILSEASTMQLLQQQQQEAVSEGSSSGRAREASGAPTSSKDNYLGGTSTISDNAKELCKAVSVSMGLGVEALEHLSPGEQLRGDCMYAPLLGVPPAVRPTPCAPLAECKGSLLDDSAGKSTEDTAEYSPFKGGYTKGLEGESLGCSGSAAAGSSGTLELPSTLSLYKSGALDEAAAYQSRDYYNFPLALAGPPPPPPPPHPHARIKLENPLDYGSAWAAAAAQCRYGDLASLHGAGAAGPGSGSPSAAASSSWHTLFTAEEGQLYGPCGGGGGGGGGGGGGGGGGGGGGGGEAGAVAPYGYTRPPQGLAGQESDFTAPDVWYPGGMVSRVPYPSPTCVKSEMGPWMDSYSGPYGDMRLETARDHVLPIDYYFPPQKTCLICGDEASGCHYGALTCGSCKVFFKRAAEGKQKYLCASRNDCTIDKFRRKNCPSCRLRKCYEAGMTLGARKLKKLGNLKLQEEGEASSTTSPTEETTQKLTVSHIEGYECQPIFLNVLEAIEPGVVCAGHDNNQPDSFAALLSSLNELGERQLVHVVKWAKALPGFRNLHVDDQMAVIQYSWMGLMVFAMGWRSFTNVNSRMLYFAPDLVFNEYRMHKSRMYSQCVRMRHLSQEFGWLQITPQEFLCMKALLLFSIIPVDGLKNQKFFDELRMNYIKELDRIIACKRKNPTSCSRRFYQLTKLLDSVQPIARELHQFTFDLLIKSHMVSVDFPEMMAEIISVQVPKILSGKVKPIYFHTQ
Chain of Glucocorticoid receptor (Homo sapiens) (P04150 whole entry, looked up): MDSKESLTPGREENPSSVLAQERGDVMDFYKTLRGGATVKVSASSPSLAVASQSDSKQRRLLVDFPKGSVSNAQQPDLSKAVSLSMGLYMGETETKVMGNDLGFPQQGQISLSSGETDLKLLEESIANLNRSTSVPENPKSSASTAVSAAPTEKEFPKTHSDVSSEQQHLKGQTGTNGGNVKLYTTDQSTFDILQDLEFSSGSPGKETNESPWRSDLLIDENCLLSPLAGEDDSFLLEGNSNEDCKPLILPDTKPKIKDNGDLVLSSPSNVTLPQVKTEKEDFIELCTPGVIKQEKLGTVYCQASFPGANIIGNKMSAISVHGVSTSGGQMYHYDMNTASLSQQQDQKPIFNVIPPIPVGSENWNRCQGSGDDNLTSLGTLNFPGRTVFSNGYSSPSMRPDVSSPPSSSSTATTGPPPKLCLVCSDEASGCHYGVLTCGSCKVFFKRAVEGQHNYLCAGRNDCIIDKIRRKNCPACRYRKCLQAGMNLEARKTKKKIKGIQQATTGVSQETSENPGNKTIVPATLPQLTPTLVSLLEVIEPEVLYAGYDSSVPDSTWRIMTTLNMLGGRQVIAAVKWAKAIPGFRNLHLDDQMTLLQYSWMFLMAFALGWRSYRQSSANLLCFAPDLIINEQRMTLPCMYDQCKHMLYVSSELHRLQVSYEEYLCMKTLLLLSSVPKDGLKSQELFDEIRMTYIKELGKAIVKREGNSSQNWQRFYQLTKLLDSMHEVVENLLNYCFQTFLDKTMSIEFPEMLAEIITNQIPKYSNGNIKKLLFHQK

| SMILES | outcome [1] | Potency [2] | outcome [3] | outcome [4] | outcome [5] | Potency [6] | Potency [7] | Potency [8] | Potency [9] | Potency [10] | Potency [11] | Potency [12] | Potency [13] | Potency [14] | Potency [15] | Potency [16] | Potency [17] | Potency [18] | Potency [19] | Potency [20] |
| --- | --- | --- | --- | --- | --- | --- | --- | --- | --- | --- | --- | --- | --- | --- | --- | --- | --- | --- | --- | --- |
| CCCCCCCC[N+](C)(C)CCCCCCCC | inactive | inactive | inactive | inactive | inactive | inactive | inactive | inactive | 668 nM (active) and 531 nM (active) | 1.19 µM (active) and 1.06 µM (active) | 1.33 µM (active) and 944 nM (active) | 21.1 µM (active) | – | – | – | – | – | – | – | – |
| NCC(O)CC(=O)O (stereo not given) | inactive | inactive | inactive | inactive | inactive | inactive | inactive | inactive | inactive | inactive | inactive | inactive | inactive | inactive | inactive | – | – | – | – | – |
| NC(N)=NCC1COC2(CCCCC2)O1 (stereo not given) | inactive | inactive | inactive | inactive | inactive | inactive | – | inactive | inactive | inactive | inactive | inactive | inactive | inactive | inactive | inactive | inactive | inactive | – | – |
| CCCC(CCC)C(=O)OC1C[C@H]2CC[C@@H](C1)[N+]2(C)C (stereo not given in full) | inactive | inactive | inactive | inactive | inactive | inactive | inactive | – | – | inactive and 13.3 µM (active) | inactive | inactive | – | inactive | – | inactive | – | – | – | – |
| O=C1c2ccccc2CN2C(=O)c3ccccc3CN12 | inactive | inactive | inactive | inactive | inactive | inactive | inactive | inactive | inactive | inactive | inactive | inactive | inactive | inactive | inactive | – | – | – | – | – |
| COc1cc(NS(C)(=O)=O)ccc1Nc1c2ccccc2nc2ccccc12 | inactive | 12.6 µM (active) | inactive | inactive | inactive | 12.6 µM [fluorescent] (active) | inactive | – | 0.0596 µM (active) | 0.0668 µM (active) | 0.0084 µM (active) | inactive | – | – | – | 12.6 µM [fluorescent] (active) | – | – | 0.601 µM (active) | 10.7 µM (active) |
| c1ccc2occc2c1 | inactive | inactive | inactive | inactive | inactive | inactive | inactive | – | – | – | – | inactive | – | – | – | inactive | – | – | – | – |
| COc1cccc(-c2ccc(/C=C\CN3CCCCCC3)cc2Cl)c1 | inactive | inactive | inactive | inactive | inactive | inactive | inactive | – | 3.05 µM (active) | 0.483 µM (active) | 2.16 µM (active) | – | – | – | 38.7 µM (active) | inactive | – | – | – | – |
| O=C(CCCCCCCCc1cccnc1)N1CCC(C=C(c2ccccc2)c2ccccc2)CC1 | inactive | inactive | inactive | inactive | inactive | inactive | inactive | – | 48.6 µM (active) | 24.3 µM (active) | 24.3 µM (active) | inactive | 21.9 µM (active) | 34.7 µM (active) | inactive | – | – | inactive | – | inactive |
| CN1CCN(c2ccccc2/C=C2\SCCN(c3ccc(Cl)c(Cl)c3)C2=O)CC1 | inactive | inactive | inactive | inactive | inactive | inactive | inactive | – | 4.33 µM (active) | 2.73 µM (active) | 5.45 µM (active) | – | – | – | – | inactive | – | – | – | – |
| CC1=C(/C=C/C(C)=C/C=C/C(C)=C\C(=O)O)C(C)(C)CCC1 | inactive | inactive | inactive | inactive | inactive | inactive | inactive | – | 61.3 µM (active) | 61.3 µM (active) | 68.8 µM (active) | inactive | – | – | – | inactive | – | – | – | – |
| CCOc1ccc([N+](=O)[O-])cc1 | inactive | inactive | inactive | inactive | inactive | inactive | inactive | – | – | 31.1 µM (active) | 43.9 µM (active) | – | – | 35.2 µM (active) | inactive | inactive | – | – | – | – |
| O=C(Nc1ccccc1)c1cc(Cl)ccc1O | inactive | inactive | inactive | inactive | inactive | inactive | inactive | inactive | 13.7 µM (active) | 9.69 µM (active) | 9.69 µM (active) | – | – | – | 11 µM (active) | – | – | – | – | – |
| NC(N)=NCc1cccc(I)c1 | inactive | inactive | inactive | inactive | inactive | inactive | inactive | inactive | – | 8.41 µM (active) and 11.9 µM (active) | 6.68 µM (active) and 7.5 µM (active) | – | inactive | inactive | inactive | – | – | – | – | – |
| CC(C)(C)C(=O)OCC(=O)[C@H]1CC[C@H]2[C@@H]3CCC4=CC(=O)CC[C@]4(C)[C@H]3CC[C@]12C | inactive | inactive | inactive | inactive | inactive | inactive | inactive | – | inactive | inactive | inactive | inactive | – | inactive | inactive | – | – | – | – | – |
